Compound activity: PubChem, several laboratories
Hits are enriched below; roughly 4.8% of the tested compounds scored in any of these assays.
NF-kB expr up: NF-kB expression increase, human neuronal cells. NF-kB reporter expression; active compounds read high. fold change at 12.5 µM. hit rate 1.6% among 190,000. AID 1239; in the data active = fold change above about 3.3
Wee1 stabilizer: blocks degradation of human Wee1 kinase; hit rate 1.2% among 220,000; reporter increase, % at 5 µM; P30291; HeLa Luc-Wee1K328M stability, luciferase luminescence; 100% = proteasome inhibitor MG132 effect;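 active = activation above the mean of all tested compounds plus 3 SD, set per screening run, cut at about 8.8% in these data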;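 note: cells exposed to compound for 20 h before luminescence read; 0% = DMSO alone and 100% = MG132 at 30 µM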
Target sequence (P30291 whole entry K328M): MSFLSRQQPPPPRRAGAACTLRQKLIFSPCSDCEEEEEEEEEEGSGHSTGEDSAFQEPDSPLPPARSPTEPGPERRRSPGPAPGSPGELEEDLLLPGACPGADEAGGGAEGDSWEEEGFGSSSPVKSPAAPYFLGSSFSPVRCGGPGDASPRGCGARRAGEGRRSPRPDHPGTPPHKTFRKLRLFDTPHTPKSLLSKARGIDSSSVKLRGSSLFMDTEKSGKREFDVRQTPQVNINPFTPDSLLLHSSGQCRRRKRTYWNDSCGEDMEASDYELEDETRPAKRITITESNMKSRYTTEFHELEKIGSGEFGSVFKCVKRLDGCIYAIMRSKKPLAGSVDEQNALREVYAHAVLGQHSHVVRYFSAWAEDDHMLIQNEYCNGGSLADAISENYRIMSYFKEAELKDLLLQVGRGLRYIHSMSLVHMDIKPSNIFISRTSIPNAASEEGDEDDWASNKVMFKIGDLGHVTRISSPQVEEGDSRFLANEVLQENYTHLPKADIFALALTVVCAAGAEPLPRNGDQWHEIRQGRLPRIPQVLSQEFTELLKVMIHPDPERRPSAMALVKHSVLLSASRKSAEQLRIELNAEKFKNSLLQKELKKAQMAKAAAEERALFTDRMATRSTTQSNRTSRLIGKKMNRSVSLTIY
APP 5'UTR act: activates APP 5'UTR luciferase reporter. activation, % at 2 µM. SH-SY5Y APP 5'UTR luciferase reporter, luminescence; zero percent = DMSO vehicle wells. hit rate 1% among 190,000;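 active = activation above a set limit, based on mean plus 3 SD of controls, cut at about 140% in these data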
STAT1 act: STAT1 signaling activation. NIH 3T3 STAT1-luciferase reporter, IFN-gamma, luminescence; 100% = IFN-gamma alone, no compound. activation (% of control), % at 5.5 µM. hit rate 2.6% among 200,000;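 active = activation above the screen-wide mean activation plus 3 SD, cut at about 130% in these data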;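 note: raw ratio to IFN-gamma control signal so 100% means no change and 0% no light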
APP transl inh: APP translation inhibition | hit rate 0.82% among 190,000 | inhibition, % at 2 µM | AID 1285 | SH-SY5Y APP 5'UTR-luciferase reporter, luminescence;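 active = inhibition above a set limit, derived from the sample mean plus 3 SD, cut at about 45% in these data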
Hsp70 act: switches on Hsp70 transcription; AID 1203; hit rate 0.04% among 200,000; activation, % at 10 µM; HeLa Hsp70 promoter luciferase reporter, luminescence; scaled: vehicle 0, proteasome-inhibitor control 100%;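 active = activation above the mean across all tested compounds plus 3 SD, cutoff set per campaign, cut at about 5.5% in these data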;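 note: 100% = MG132 at 30 µM as the positive control and 0% = DMSO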
An asterisk follows results filed as active; i = inactive; . = no result shown.

SMILES	NF-kB expr up	Wee1 stabilizer	APP 5'UTR act	STAT1 act	APP transl inh	Hsp70 act
CC(C)(C)c1nnc(N/N=C/c2ccccc2O)n(N)c1=O	0.66	8.3	-76.4	98.5	76.4*	-0.4
COc1cccc(/C=N/NC(=O)c2cc3c(OC)cccc3[nH]2)c1O	1.05	2.8	-45.2	104.4	45.3*	-0.4
CC(C)CNc1nc2c(c(=O)n(C)c(=O)n2C)n1Cc1cccc(Br)c1	0.75	-1.3	20.0	97.3	-20.0	-0.2
Cc1ccccc1C(=O)NC1CCN(Cc2nnnn2Cc2ccccc2)CC1	0.96	-2.1	11.6	94.0	-11.6	0.3
O=C(COC(=O)c1cccnc1Cl)c1ccccc1	1.31	-1.3	-0.2	130.0*	0.2	-0.2
CC(C)(C)NC(=S)NCCc1ccccc1	1.98	4.2	77.8	130.1*	-77.8	-0.2
O=C(C1CC(c2ccc(F)cc2)=NO1)N1CCCCC1 (configuration not stated)	2.15	4.2	66.5	131.6*	-66.5	0.0
COc1cccc(NC(=O)c2cc(Cl)nnc2Cl)c1	1.27	1.4	-10.8	88.4	10.8	0.3
CC(=O)N(/N=C1\Sc2ccccc2C1=O)c1cccc(C)c1	7.08*	-1.4	136.2*	127.0	-136.2	0.7
O=C1OC(Cc2ccccn2)C(O)=C1C1=NCCCN1 (configuration not stated)	1.38	0.6	8.4	110.4	-8.4	-0.3
CC(C)c1ccc(/C=N/NC(=O)C(=O)NCCCN2CCOCC2)cc1	1.11	-1.0	6.5	107.4	-6.5	-0.4
CN(Cc1ccc(F)cc1)C(=O)CCc1nnc(-c2ccccc2)o1	2.08	-0.4	21.1	128.1	-21.1	0.1
O=C(NCC1CCCO1)Nc1cccc(Cl)c1 (configuration not stated)	1.03	-0.5	10.6	109.2	-10.6	0.0
C#CCOc1ccc(/C=C2\SC(=S)N(Cc3cccnc3)C2=O)cc1	1.26	-3.2	3.4	104.1	-3.4	-0.3
O=C(N/N=C/c1ccco1)c1cccc(N2CCCC2=O)c1	1.58	2.5	16.6	100.2	-16.6	-0.3
Cc1ccnc(NC(=O)Nc2cccc(F)c2)c1	8.59*	-0.5	197.9*	138.1*	-197.9	0.1
CC(=O)c1ccc(C(C)(C)c2ccc(C(C)=O)s2)s1	1.04	9.3*	-7.3	85.4	7.3	-0.4
CCOC(=O)c1cnc(SCc2ccc(C(C)(C)C)cc2)nc1N	1.45	0.0	19.8	101.1	-19.8	-0.3
Cc1cnc(NC(=O)c2nn(C)cc2[N+](=O)[O-])s1	0.52	4.0	-34.0	83.4	34.0	-0.2
CCOCCOc1cccc(C(=O)NC(c2ccccc2)C(C)C)c1 (configuration not stated)	0.94	-2.4	-1.1	100.3	1.1	-0.1
CCc1ccc(-c2csc(NC(=O)COC(=O)CCc3nc4ccccc4s3)n2)cc1	1.49	-0.6	106.8	131.1*	-106.8	0.0
Cc1ccc(C(=O)/C=C/C(=O)c2ccc(C)cc2)cc1	1.53	-3.7	-66.5	89.1	66.5*	0.5
CC/C(=N\NC(=O)c1c[nH]c2ccccc12)c1cccs1	2.12	2.3	96.0	135.9*	-96.0	-0.1
Oc1c(CN2CCN(c3ccccn3)CC2)cc(Cl)c2cccnc12	1.32	-3.8	-78.1	99.8	78.1*	0.0
N=C1N(/N=C/c2ccccc2)C(=Nc2ccccc2)C(=S)N1c1ccccc1	2.27	3.4	20.1	132.0*	-20.1	0.2
SMILES	NF-kB expr up	Wee1 stabilizer	APP 5'UTR act	STAT1 act	APP transl inh	Hsp70 act
CC1=C(C(=O)OCc2ccccc2)C(c2ccsc2)C(C#N)=C(N)O1 (configuration not stated)	1.36	0.5	-3.2	83.3	3.2	0.0
C[C@H](CCC(=O)O)[C@H]1CC[C@H]2[C@@H]3[C@@H](O)C[C@@H]4C[C@H](O)CC[C@]4(C)[C@H]3CC[C@]12C	1.09	9.8*	6.9	102.8	-6.9	-0.3
CCOC(=O)c1c(OCCO)noc1N	1.03	1.0	-1.2	105.1	1.2	0.0
Cc1cc2ncc(C(N)=O)cn2n1	1.2	-0.2	-16.3	109.0	16.3	0.4
Cc1csc(NC(=O)c2cccn2C)n1	3.19	-1.0	90.4	131.1*	-90.4	0.1
Cc1ccc(/C(N)=N/OC(=O)CCc2ccccc2)cc1	2.05	-0.8	44.6	121.3	-44.6	0.2
Cc1ccc(Cl)cc1N1CCN(C(=O)Cn2ccc3ccccc3c2=O)CC1	1.05	-0.7	-6.7	95.9	6.7	-0.3
COc1ccc(-c2cc(C(=O)O)nc3ccc4ccccc4c23)cc1OC	1.26	-3.3	1.3	102.1	-1.3	-0.3
CCOC(=O)Cc1[nH]nc2c1C(C1C=CCCC1)C(C#N)=C(N)O2 (configuration not stated)	0.89	-0.1	-8.1	93.3	8.1	0.2
CC(=O)c1cccc(NS(=O)(=O)c2c(C)noc2C)c1	1.1	-0.7	-8.9	99.8	8.9	0.3
O=S(=O)(NC(=NCc1ccccc1)c1ccccc1F)c1ccccc1	.	-2.1	2.2	95.8	-2.2	-0.1
O=C(NCC1CCCO1)c1cc(-c2ccc(Cl)cc2Cl)on1 (configuration not stated)	3.39*	0.8	66.5	126.5	-66.5	0.5
COc1cc(Cl)c(S(=O)(=O)NCCCN2CCOCC2)cc1Cl	1.22	-0.1	5.8	102.8	-5.8	-0.2
Cc1ccc(S(=O)(=O)N/N=C\c2ccccc2OCc2ccccc2)cc1	1.51	-4.0	-3.0	104.5	3.0	1.3
Cn1c(=O)c(=O)n(C)c2cc(S(=O)(=O)N3CCCC3C(=O)NCc3ccco3)ccc21 (configuration not stated)	.	9.0*	.	.	.	.
COC(=O)Cn1c(=NC(=O)c2ccc(Cl)s2)sc2cc(C)ccc21	1.47	0.6	102.1	108.6	-102.1	-0.1
Cc1ccc(CNc2ccc(N3CCOCC3)cc2)s1	3.19	-0.1	83.8	145.2*	-83.8	-0.1
CC(C)Oc1ccc(Nc2ncnc3ccccc23)cc1	1.07	-0.9	88.3	144.3*	-88.3	0.5
COc1ccc(C=O)cc1OS(=O)(=O)c1ccc(NC(C)=O)cc1	0.94	0.9	2.0	96.4	-2.0	-0.1
COc1ccc(OC)c(-c2cc(C(=O)NCCCn3ccnc3)no2)c1	0.88	-1.2	-5.7	102.9	5.7	0.5
CNC1=C(N(C(C)=O)c2ccc(Br)cc2)C(=O)c2ccccc2C1=O	0.97	-5.2	-55.0	75.5	55.0*	-0.3
Oc1ccc(/C=N/Nc2ncc(Br)cn2)c(O)c1	5.01*	-0.4	18.8	111.6	-18.8	-0.1
O=S(=O)(c1ccc(Cl)nc1)N1CCN(c2ncccn2)CC1	.	2.3	.	.	.	.
CN(C)c1ccc(C(CNS(=O)(=O)c2ccc(F)cc2)c2c[nH]c3ccccc23)cc1 (configuration not stated)	0.79	1.4	-6.2	110.2	6.2	-0.5
CCOC(=O)c1sc(NC(=O)C(C)(C)C)cc1C	2.58	-2.2	73.6	131.3*	-73.6	-0.1
CCNc1nc(NOC)nc(OCC#N)n1	0.94	1.4	6.3	98.2	-6.3	-0.1
Cn1cccc1C(=O)C(=O)Nc1ccccc1C(F)(F)F	1.8	2.1	57.3	139.4*	-57.3	-0.1
CCOC(=O)c1c(NC(=O)CSc2nnc(C)o2)sc(C)c1C	.	9.8*	.	.	.	.
C/C(=N/NC(=O)c1ccc(O)cc1)c1cccc([N+](=O)[O-])c1	1.19	1.9	14.2	99.2	-14.2	-0.2
